Rows were chosen to be rich in hits. Some 11% of all compounds tested hit in one or more screens of this group.
VDR inhibitor: Inhibitors of the vitamin D receptor (VDR): qHTS; Vitamin D3 receptor (Homo sapiens), P11473; VDR-SRC2-3 peptide fluorescence polarization, 2 h; Potency, µM, for inactives: max response, negative = inhibition, actives largely listed as inhibitors; actives 0.93% (n = 400,000); AID 504847, 2011; further: on the % scale 0 is the no-effect control and ±100 the full control effect
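Measured by FP: displacement of SRC2-3 coactivator peptide from VDR by library compounds, following a two-hour ambient incubation.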
BAZ2B inh: qHTS Assay for Inhibitors of BAZ2B. Potency, µM (doses to about 114 µM), for inactives: at the top dose activity change, negative = inhibition, usual class: inhibitors. Bromodomain adjacent to zinc finger domain protein 2B (Homo sapiens), Q9UIF8. actives 4.4% (n = 360,000). AlphaScreen BAZ2B-H3K14Ac peptide displacement. AID 504333, 2011; further: on the % scale 0 is the no-effect control and ±100 the full control effect; nearly all actives have a fitted effect of over 60% in size
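AlphaScreen displacement of biotin-H3(5-23)K14Ac peptide (50 nM final) from BAZ2B (50 nM final) in PBS pH 7.4, 0.01% Tween-20; complex preformed 30 min RT, then compounds (top 110 uM) 30 min RT, beads 20 min dark.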
JMJD2A Tudor: qHTS Assay for Inhibitors of JMJD2A-Tudor Domain; Lysine-specific demethylase 4A (Homo sapiens), O75164; AlphaScreen JMJD2A-Tudor / H3K4me3 peptide binding; Potency, µM (doses to about 114 µM), inactives show at the top dose activity change, negative = inhibition, actives largely listed as inhibitors; actives 4.4% (n = 390,000); AID 504339, 2011; further: on the % scale 0 is the no-effect control and ±100 the full control effect; nearly all actives have a fitted effect of over 50% in size
HP1b binding inh: HTS for Inhibitors of HP1-beta Chromodomain Interactions with Methylated Histone Tails; Chromobox protein homolog 1 (Homo sapiens), P83916; AlphaScreen HP1-beta / biotin-H3K9me3 peptide binding; Potency, µM (series often up to 114 µM), for inactives: at the top dose activity change, negative = inhibition, usual class: inhibitors; actives 0.56% (n = 390,000); further: nearly all actives have a fitted effect of over 70% in size
Target sequence (P83916 whole entry, looked up): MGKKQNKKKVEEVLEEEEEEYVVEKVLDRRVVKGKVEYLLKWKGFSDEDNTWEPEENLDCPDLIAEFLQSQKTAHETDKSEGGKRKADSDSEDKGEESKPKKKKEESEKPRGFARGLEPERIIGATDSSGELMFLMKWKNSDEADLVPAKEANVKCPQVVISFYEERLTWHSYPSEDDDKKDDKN
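HP1-beta protein (50 nM final) preincubated 30 min at room temperature with biotinylated H3(1-18)K9me3 peptide (50 nM) in PBS pH 7.4, 0.01% Tween-20, then compound added for 30 min. AlphaScreen streptavidin donor/nickel chelate acceptor beads (10 ug/mL final), 30 min dark, luminescence read.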
PLK1 PBD block: qHTS for Inhibitors of PLK1-PDB (polo-like kinase 1 - polo-box domain): Primary Screen. Serine/threonine-protein kinase PLK1 (Homo sapiens), P53350. Plk1 PBD binding of FITC phosphopeptide, fluorescence polarization. Potency, µM, without a hit: max response, negative = inhibition, actives largely listed as inhibitors. actives 2.8% (n = 360,000); further: series mostly up to about 57 µM; on the % scale 0 is the no-effect control and ±100 the full control effect; nearly all actives have a fitted effect of over 65% in size
G9a block: qHTS Assay for Inhibitors of Histone Lysine Methyltransferase G9a | actives 8.8% (n = 350,000) | AID 504332, 2011 | Potency, µM (doses to about 102 µM), without a hit: at the highest dose activity, negative = inhibition, most hits filed as inhibitors | Histone-lysine N-methyltransferase EHMT2 (Homo sapiens), Q96KQ7 | G9a H3K9 monomethylation, AlphaScreen, 2 h; further: on the % scale 0 is the no-effect control and ±100 the full control effect; nearly all actives have a fitted effect of over 75% in size
Target sequence (Q96KQ7 913-1193 limits assumed): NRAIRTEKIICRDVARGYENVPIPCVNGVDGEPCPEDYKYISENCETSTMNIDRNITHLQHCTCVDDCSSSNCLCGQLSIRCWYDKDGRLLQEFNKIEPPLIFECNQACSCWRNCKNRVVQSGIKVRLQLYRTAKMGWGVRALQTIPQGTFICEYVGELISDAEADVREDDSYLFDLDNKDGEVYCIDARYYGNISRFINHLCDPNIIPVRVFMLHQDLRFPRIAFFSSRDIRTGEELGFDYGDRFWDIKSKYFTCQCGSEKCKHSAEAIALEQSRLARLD
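AlphaScreen detection with an anti-monomethyl H3K9 antibody quantified product after a 2 h room-temperature reaction containing 500 nM biotinylated H3K9 peptide, 20 µM SAM and 20 nM enzyme, which had been preincubated 15 min with compound.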
VDR confirm: qHTS for Inhibitors of the vitamin D receptor (VDR): Hit Validation in Primary Screen; AID 602199, 2012; actives 89% (n = 840); shares compounds with VDR inhibitor; VDR-coactivator inhibition assay, qHTS confirmation; Potency, µM, usual class: inhibitors
VDR FP fluor: qHTS for Inhibitors of the vitamin D receptor (VDR): Hit Validation using a Fluorescein Assay; shares compounds with VDR inhibitor; VDR-coactivator binding, fluorescein fluorescence polarization; Potency, µM (highest dose often 57.1 µM), inactives show at the top dose activity change, negative = inhibition, most hits filed as inhibitors; actives 48% (n = 840); AID 602200, 2012
VDR bla: qHTS for Inhibitors of the vitamin D receptor (VDR): Hit Validation using a Beta-Lactamase Assay; shares compounds with VDR inhibitor; actives 23% (n = 840); Potency, µM (doses to about 46.1 µM), without a hit: at the top dose activity change, negative = inhibition, usual class: inhibitors; VDR beta-lactamase reporter cells, FRET ratio; cells co-treated with VDR agonist LG190178; AID 602202, 2012; further: on the % scale 0 is the no-effect control and ±100 the full control effect
VDR viability: qHTS for Inhibitors of the vitamin D receptor (VDR): Hit Validation using a Cytotoxicity Assay; shares compounds with VDR inhibitor; cytotoxicity counter-screen, cell viability, qHTS; Potency, µM (highest dose often 48.3 µM), inactives show top-dose activity change, negative = cytotoxicity, usual class: cytotoxic; actives 18% (n = 840);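 further: plate controls were DMSO for no effect and high-concentration cycloheximide for full effect; nearly all actives have a fitted effect of over 75% in size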
TbPYK confirm: qHTS of Trypanosoma Brucei Inhibitors: Confirmatory Assay for Cherry-picked Compounds; shares compounds with PLK1 PBD block; recombinant TbPYK, Kinase-Glo ATP luminescence; Potency, µM (doses to about 76.9 µM), without a hit: top-dose activity change, negative = inhibition, usual class: inhibitors; actives 67% (n = 890); AID 720569, 2013; further: on the % scale 0 is the no-effect control and ±100 the full control effect; nearly all actives have a fitted effect of over 70% in size
TbPYK ADP-Glo: qHTS of Trypanosoma Brucei Inhibitors: Orthogonal Assay for Cherry-picked Compounds; shares compounds with PLK1 PBD block; actives 62% (n = 890); recombinant TbPYK, ADP-Glo luminescence, 60 min; Potency, µM (titrated, usually from 76.9 µM), without a hit: top-dose activity change, negative = inhibition, actives largely listed as inhibitors; further: on the % scale 0 is the no-effect control and ±100 the full control effect; nearly all actives have a fitted effect of over 75% in size
Numbers without * were called inactive; ? = inconclusive; . = no result given; [ ] = remark or other dose. The call rests on the fitted dose curve; in most records, active means well fitted curve in the direction sought with a large enough effect; inconclusive means small, poorly fitted or top-dose-only effect, or another doubt; inactive means no such curve, though single readings can be large; an effect the other way counts as inactive or inconclusive. Potency means the concentration at half of the fitted maximal effect.

SMILES | VDR inhibitor | BAZ2B inh | JMJD2A Tudor | HP1b binding inh | PLK1 PBD block | G9a block | TbPYK confirm | TbPYK ADP-Glo | others
COc1cc(/C=C2/C(=O)NC(=O)N(c3ccc(C)cc3)C2=O)cc(OC)c1OC | ? | -4% | -14% | -8% | 12µM* | -4%[12.7 µM] | ? | ?
Cc1cc(C)n2nc(SC(C)C(=O)N3CCC4(CC3)OCCO4)nc2n1 (centres undefined) | -8% | -1% | -22% | 20% | -1% | 1%[59 µM] | 6% | -2%
Cn1cccc1/C=C1/C(=O)NC(=S)N(Cc2ccc(F)cc2)C1=O | ? | 25µM* | 45µM* | 35µM* | 0.67µM* | 10µM* | 3.5µM* | ?
CCCCC/C=C\C/C=C\C/C=C\C/C=C\CCCC(=O)NC1CC1 | ? | . | . | . | . | 69%[59 µM] | . | .
O=C1NC(=O)C(=Cc2cc3c(cc2[N+](=O)[O-])OCO3)C(=O)N1 | 40µM* | -29% | -35% | 0% | 13µM* | 7.9µM* | 8.9µM* | ?
CCOc1ccccc1N1C(=O)NC(=O)/C(=C/c2ccc3c4c(cccc24)CC3)C1=O | ? | 50µM* | 79µM* | 31% | 6.7µM* | 27%[0.501 µM] | ? | ?
O=C1NC(=O)C(=Cc2ccccc2[N+](=O)[O-])C(=O)N1 | ? | . | -4% | 8% | 12µM* | . | 8.9µM* | 28µM*
CCn1c(=O)oc2cc(NC(=O)CCl)ccc21 | -14% | -23% | -14%[57.1 µM] | 25% | -9% | ? | . | .
CN1C(=O)N(C)C(=O)C2(Sc3ccccc3C2=O)C1=O | 35µM* | -34% | ? | 8% | 5.3µM* | ? | 5µM* | ? | VDR confirm=3.4*;VDR FP fluor=3.5µM*;VDR bla=31%;VDR viability=-7%
c1ccc(N2CC3(CCNCC3)C2)cc1 | ? | . | . | . | . | -3%[12.7 µM] | . | .
COc1ccc(N2C(=O)/C(=C/c3ccc(C)o3)C(=O)NC2=S)c(OC)c1 | 7% | 50µM* | 50µM* | -23% | 11µM* | 12%[0.501 µM] | 1.4µM* | 13µM*
O=C1NC(=O)N(CC2CCCO2)C(=O)/C1=C/c1cccs1 (centres undefined) | -11% | -4% | -26% | 28% | ? | 8%[12.7 µM] | . | .
O=c1[nH]c(O)c(/C=C2\C=NN=C2c2ccccc2)c(=O)[nH]1 | ? | 8% | -14% | 20% | 3.5µM* | 50µM* | 11µM* | 32µM*
COc1ccc(-c2ccc(OC)c(OC)c2OC)cc1 | 2% | . | 49% | 54% | -9% | . | . | .
CN1CCN(c2ccc(N)c(N3CCN(C)CC3)c2)CC1 | 8% | ? | -30% | -8% | -2% | ? | . | .
CCCCOP(=O)(OCCCC)C(O)c1ccc(Br)cc1 (centres undefined) | 7% | 1% | 0% | 45% | 1% | 12%[59 µM] | . | .
CNS(=O)(=O)c1ccc(-c2ccc(C=C3C(=O)NC(=O)NC3=O)o2)cc1 | 45µM* | ? | -25% | 72% | 2.1µM* | 8.9µM* | 2.8µM* | 10µM*
COc1ccc(-c2noc(=O)n2Cc2cc(C)ccc2C)cc1 | 0% | -20% | 42% | 56% | 1% | -3% | . | .
COc1cc(N2CCOCC2)ccc1/C=C1\C(=O)NC(=O)N(C2CCCCC2)C1=O | -2% | -37% | -15% | 13% | ? | ? | . | .
COc1cc(/C=C2\C(=O)NC(=O)N(c3ccccc3)C2=O)cc(OC)c1OC | ? | -37% | -25% | 18% | 13µM* | ? | ? | ?
COc1ccc(S(=O)(=O)N(C)C[C@H]2OCCCC[C@H](C)Oc3ccc(N(C)C)cc3C(=O)N([C@H](C)CO)C[C@@H]2C)cc1 | . | . | . | . | -12% | . | 11µM* | ?
CC[C@@H]1[C@@H]2C[C@H]3[C@H]4N(C)c5ccccc5[C@@]45C[C@@H]([C@@H]2[C@@H]5O)N3[C@H]1O | 2% | . | . | . | . | -1%[21.5 µM] | . | .
Cc1ccc(C[N+](C)(C)C)o1 | -1% | . | . | . | . | 2%[59 µM] | . | .
COc1ccc(CN2C(=O)NC(=O)/C(=C/c3cc(OC)c(OC)c(OC)c3)C2=O)cc1 | ? | -13% | -11% | 4% | 12µM* | 45µM* | ? | -28%
O=C1NC(=O)N(c2ccccc2)C(=O)/C1=C\c1ccc([N+](=O)[O-])s1 | 40µM* | 35µM* | 22µM* | 16µM* | 5.3µM* | 8.9µM* | 7.9µM* | 13µM*

Screening results: PubChem BioAssay, National Center for Advancing Translational Sciences (NCATS)
